The campaign covered roughly 360,000 compounds. About 460 (0.13%) were called active. The sample as a whole holds a higher share of actives than the screen did. Values without a mark were called inactive.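 How the source made its calls: active means inhibition above the mean inhibition of all tested compounds plus 3 SD (cut at about 73% in these data); inactive means the rest.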

For this experiment, the target named is Nuclear receptor subfamily 5 group A member 2 (Homo sapiens) (UniProt O00482). The experiment in a line: LRH-1 (NR5A2) inverse agonists, primary screen, cell-based, luminescence, HEK293T, StAR-luciferase reporter (AID 602396).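 Further: 0% = DMSO wells and 100% = reporter-only cells lacking LRH-1.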 Conditions: LRH-1 transfected, 24 h, at 3.6 µM, hits give high values. In general terms: In a reporter assay the amount or activity of a reporter protein is the signal.
Chain of Nuclear receptor subfamily 5 group A member 2 (Homo sapiens) (O00482 whole entry, looked up): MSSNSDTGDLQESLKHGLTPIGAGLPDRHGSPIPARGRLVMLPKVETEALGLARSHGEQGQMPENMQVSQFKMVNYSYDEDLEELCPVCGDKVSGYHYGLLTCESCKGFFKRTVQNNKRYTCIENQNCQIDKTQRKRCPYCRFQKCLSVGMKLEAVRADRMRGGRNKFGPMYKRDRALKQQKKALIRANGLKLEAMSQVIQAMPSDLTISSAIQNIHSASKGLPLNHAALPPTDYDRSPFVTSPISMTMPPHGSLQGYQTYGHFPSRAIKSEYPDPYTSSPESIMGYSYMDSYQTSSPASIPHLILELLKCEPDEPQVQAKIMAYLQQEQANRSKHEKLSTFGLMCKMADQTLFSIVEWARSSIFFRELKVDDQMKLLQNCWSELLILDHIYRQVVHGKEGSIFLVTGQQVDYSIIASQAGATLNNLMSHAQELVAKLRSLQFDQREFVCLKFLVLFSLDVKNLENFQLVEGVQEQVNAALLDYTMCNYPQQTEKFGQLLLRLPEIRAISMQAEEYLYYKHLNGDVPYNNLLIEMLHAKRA
`CCOc1ccc(N2CC(C(=O)N/N=C/c3sccc3C)CC2=O)cc1` (centres undefined): the inhibition is 3.97%.

Turning to `Cc1ccc(C(=O)COC(=O)CCN2C(=O)C3C4CC(C(Br)C4Br)C3C2=O)cc1` (centres undefined), the inhibition was -1.24%.

`O=C(CN(Cc1ccccc1)C(=O)c1ccc2c(c1)OCCO2)NCc1ccc2c(c1)OCO2`: the inhibition was 4.07%.

For `CCCNC(=O)C1(C)CCCN(C(=O)c2cccc(OC(C)=O)c2C)C1` (centres undefined), the inhibition was -0.02%.

As to `CCOC1CCCCC1NS(=O)(=O)c1ccc(Cl)cc1` (centres undefined), the inhibition was 5.98%.

With `CC(C)(C)c1ccc(Oc2ccc(N)cc2)cc1`, the inhibition is 80.6% (active).

`O=C(Nc1ccc2c(c1)OCCO2)C(c1ccc(F)cc1)N1CCCCC1` (centres undefined): the inhibition is 4.16%.

For `COc1ccc(NC(=O)c2cccc3c2C(=O)N(CC2CCCO2)C3)cc1OC` (centres undefined), the inhibition is -15.8%.

`CCNC(=O)NNC(=O)C1CC(c2cccs2)=NO1` (centres undefined): the inhibition is 19.8%.

For the molecule `COc1ccc(N2C(=O)C(O)C2c2ccc(C)cc2)cc1` (centres undefined), the inhibition was -10%.

On to `CC(c1cccnc1)N(CCN(C)C)C(=O)Nc1ccc(Cl)c(Cl)c1` (centres undefined), for which the inhibition is -1.18%.

For `CC1CCCCC1NC(=O)CO/N=C/c1ccc(OC(F)F)cc1` (centres undefined), the inhibition is 6.95%.

In the case of `C[C@H](NC(=O)C1CCN(S(=O)(=O)c2ccccc2)CC1)C(=O)NCc1ccccc1`, the inhibition was -15.6%.

As for `Cc1ccc(NC(=O)CSc2sc3c(O)cc(=O)[nH]c3c2C#N)cc1C`, the inhibition is 6.61%.

Consider `COC(=O)C(C(=O)Nc1cccc(Cl)c1C)C1CCCC1` (centres undefined), for which the inhibition is 1.94%.

`CCN(CC)C(=O)C1=C(C)N(Cc2ccccc2)C(=O)C(CC(=O)NC(c2ccccc2)c2ccccc2)C1` (centres undefined): the inhibition is -17.2%.

In the case of `CCc1cc(=O)oc2cc(C)cc(OC(C)C(=O)O)c12` (centres undefined), the inhibition was 6.8%.

For `Cc1ccc(S(=O)(=O)N2C3C=CC(C3)C2C(=O)O)cc1` (centres undefined), the inhibition is -13.6%.

With `CCN(C(=O)COC(=O)CCC(=O)c1cccs1)C1CCCCC1`, the inhibition was 4.1%.

For `CCOC(=O)C(C)Oc1cccc2c(=O)n(CC(=O)NCCc3ccc(OC)c(OC)c3)ccc12` (centres undefined), the inhibition was 3.91%.

On to `OCC(O)CN(c1ccccc1)c1ccccc1` (centres undefined), for which the inhibition was 9.64%.

Turning to `C[n+]1cc(-c2ccccc2)oc1-c1ccccc1`, the inhibition is -30.6%.

For `O=C(O)C(NS(=O)(=O)c1cccc2nsnc12)c1ccccc1` (centres undefined), the inhibition was -4.31%.

Consider `COc1ccc(OCCn2ccnc2C)cc1`, for which the inhibition was 10.9%.

Consider `CCN(CC)S(=O)(=O)c1ccc(OC)c(NC(=O)CCc2c(C)noc2C)c1`, for which the inhibition is 8.03%.

On to `Cc1ccc(-c2ccnc3nc(Sc4ncc(C(F)(F)F)cc4Cl)nn23)cc1`, for which the inhibition was -3.99%.

As to `CC(=O)Nc1sc2c(c1C(c1cccc(F)c1)N1CCN(CCO)CC1)CCCC2` (centres undefined), the inhibition is 5.02%.

For `CCS(=O)(=O)Nc1cc(C(=O)OC)ccc1C(=O)OC`, the inhibition is 7.66%.

`Cn1cnc(S(=O)(=O)N2C[C@@H](O)COC[C@@H]3O[C@H](CC(=O)NC4CCC4)CC[C@H]32)c1`: the inhibition is -18.2%.

Turning to `CCC(c1nnnn1-c1ccc2c(c1)OCCO2)N1CCN(c2ccc(C(F)(F)F)cn2)CC1` (centres undefined), the inhibition is -0.51%.

`Cn1c(N)c(C(=O)COC(=O)COc2ccc(Cl)cc2)c(=O)n(C)c1=O`: the inhibition was 4.34%.

Turning to `Cc1ccccc1/[N+]([O-])=C/c1ccncc1`, the inhibition is 13%.

As to `Cc1cc(CNCc2c(C(=O)N(C)Cc3ccccc3)nc3ccccn23)nn1C`, the inhibition was 12.7%.

As for `COc1ccc2c(c1)c(=Cc1ccc(N(C)C)cc1)c1cc(-c3ccccc3)[n+](C)n12`, the inhibition was 91.5% (active).

`CCC(=O)N(C)C(c1ccccc1Cl)c1nnnn1-c1c(C)cccc1C` (centres undefined): the inhibition was 1.16%.

As to `CCC(C)(C)NC(=O)C(c1cccn1C)N(Cc1ccc(C)cc1)C(=O)Cn1nnc2ccccc21` (centres undefined), the inhibition was 22.9%.

Turning to `CC1(C)C(=O)C2(CCCCC2)C(=O)OC1c1cccs1` (centres undefined), the inhibition was 5.23%.

For `Nc1ccc(OCC(O)C[n+]2ccc(CCS(=O)(=O)[O-])cc2)cc1` (centres undefined), the inhibition is -10.5%.

For `CCOc1cc(C(=O)Nc2c(C)ccc3nsnc23)cc(OCC)c1OCC`, the inhibition is 5.78%.

In the case of `O=C(c1cc2ccccc2o1)N1CCN(S(=O)(=O)c2ccc(Cl)s2)CC1`, the inhibition is -4.99%.

As to `O=C(NNC(=O)c1cnccc1C(F)(F)F)c1ccc(Cl)cc1`, the inhibition was -7.32%.

Turning to `O=C(NCc1ccncc1)C1CCCN(S(=O)(=O)c2ccc(Br)cc2)C1` (centres undefined), the inhibition was 2.98%.

In the case of `Cc1nc(COc2cc3oc(=O)cc(C)c3cc2Cl)cs1`, the inhibition is -10.4%.

As to `Cn1c(N)cc(-c2ccc(F)cc2)c(C#N)c1=O`, the inhibition was 6%.

Turning to `Cc1ccn2c(=O)nc(SCC(=O)NCc3ccc4c(c3)OCO4)nc2c1`, the inhibition is -9.89%.

Turning to `CCn1nc(C(=O)NNS(=O)(=O)c2cc(/C=C/C(=O)O)cc(OC)c2OC)c2ccccc2c1=O`, the inhibition was 11.4%.

For the molecule `CCn1ccnc1CN1CCCC(C(=O)c2ccc3c4c(cccc24)CC3)C1` (centres undefined), the inhibition was 4.32%.

Take `Cc1cc(N2CCCC2=O)cc(C)c1S(N)(=O)=O`: the inhibition was 7.43%.

As to `CCOC(=O)CSC1=N/C(=C/c2ccc(-n3cncn3)cc2)C(=O)N1C(C)=O`, the inhibition is 11.2%.

Consider `Cc1ccc(CNC(=O)C2CCCN(S(C)(=O)=O)C2)cc1` (centres undefined), for which the inhibition was 14.4%.

For `CCNS(=O)(=O)c1ccc(CCC(=O)N2CCN(c3cc(Cl)ccc3C)CC2)cc1`, the inhibition is -4.58%.

For `CC[C@@H]1CC2=C(C(=O)OC(C)(C)O2)[C@@H](CC)O1`, the inhibition was 13.2%.

As to `CC1(C)CC(=O)C=C(c2ccc3ncccc3c2)C1`, the inhibition was 47.8%.

Regarding `O=C(CN1CCN(S(=O)(=O)c2ccc3ccccc3c2)CC1)NC(=O)NC1CCCCC1`, the inhibition was 14.8%.

Take `O=C(O)c1ccccc1C(=O)NC1=NN(c2ccccc2)CC1`: the inhibition is -6.24%.

On to `O=C(NCCCn1ccnc1)C(=O)c1cn(CC(=O)N2CCCCCC2)c2ccccc12`, for which the inhibition is 9.94%.

As for `O=C(Nc1c2c(nn1-c1cccc(Cl)c1)CS(=O)(=O)C2)c1cccs1`, the inhibition was 17.8%.

With `Cc1cn([C@H]2C[C@H](O)[C@@H](CNC(=O)[C@H](N)Cc3cccnc3)O2)c(=O)[nH]c1=O`, the inhibition was 2.03%.

Regarding `c1ccc(-c2nccc(-c3ccc(-n4cnc5ccccc54)cc3)n2)nc1`, the inhibition was 5.78%.

For the molecule `CC(C)Nc1nc(NCCOc2ccccc2Cl)c2sccc2n1`, the inhibition was 18.8%.

Take `CC1CCCCC1NC(=O)NC(=O)COC(=O)C1=NN(c2ccccc2)C(=O)CC1` (centres undefined): the inhibition was -11.1%.

Turning to `Cc1cccc(N2CCN(C(=O)c3cc4c(=O)[nH]c5ccccc5c4n3C)CC2)c1C`, the inhibition was 11.6%.

For the molecule `CC1C=CCC2C(=O)N(c3cccc(C(=O)N4CCCCCC4)c3)C(=O)C12` (centres undefined), the inhibition was 6.85%.

Turning to `O=C(COC(=O)Cc1ccc(Br)cc1)Nc1c(F)c(F)c(F)c(F)c1F`, the inhibition was 1.54%.

In the case of `Cc1ccc(CC2CC(=O)N(c3cc(C)ccc3C)C2=O)cc1` (centres undefined), the inhibition was 5.12%.

With `C=CCn1c2ccccc2c2nnc(SCc3[nH]c(=O)[nH]c3C(=O)CCCCC(=O)OCC)nc21`, the inhibition is 9.39%.

As to `CCc1ccc2[nH]c(=O)c(Cc3ccccc3)c(O)c2c1`, the inhibition was 10.4%.

Turning to `Cc1cccc(C(=O)C(O)(c2ccccc2)C2CCCCC2=O)c1` (centres undefined), the inhibition was -15.3%.

Take `COc1ccccc1-c1oc2ccccc2c1C#CCCCCO`: the inhibition is -10.4%.

In general, inhibition refers to the change of the read-out against control, counted positive when it falls.

These data come from PubChem BioAssay AID602396 (The Scripps Research Institute Molecular Screening Center, 2012).
